# In the supplement of paper PMC11417369:
# ± gives the standard deviation of the averaged measurements. Over roughly 25,000 sequences, “ln(normalized median fluorescence intensity)” has its median near 10; the highest 2% begin near 12. What follows is part of a selection rich in the highest values, with near analogues and random picks from the rest.
# Test system: PfAP2-G AP2 domain (GST-tagged)
# Experiment: gcPBM binding intensity (ln(normalized median fluorescence intensity)); higher = stronger DNA binding
# Method in brief: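 In this array assay, P. falciparum DNA-binding domains with a GST tag, expressed in E. coli, were applied for 1 h to primer-extended double-stranded 36-bp intergenic genomic probes and negative controls on an Agilent 4 × 180k array. Bound protein was visualised with Alexa488 anti-GST antibody at 488 nm. Binding intensity is the highest Masliner-normalised natural-log median intensity across replicate spots of either probe orientation.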
row,Sequence,gcPBM binding intensity (ln)
1,TTTATGTAATATACATGTACAGAATATAAAATATAT [XGTACX_site6906],11 ± 0.54
2,ATACTATAATAATACACACTCATTAGATATATAAAG [CACACA_site7787],9.99 ± 0.12
3,AAGAAATAAAAAGAATGTACACAATATGTATTATAA [XGTACX_site4733],11.5 ± 0.69
4,TTATACATATTTATATGTACGTAATATAATATTAAT [XGTACX_site6520],11.3 ± 0.91
5,TAAAAAAAAAAATGAACATGCAACAATTGTGATGAA [TGCATGCA_site332],9.74 ± 0.32
6,AAATTAAATAAATTTACACACTAAAAATTACAGATA [CACACA_site4722],9.88 ± 0.028
7,ATAATATAACACAAATGTACAAAAAATAAATAAATA [XGTACX_site385],10.7 ± 0.4
8,ATGGAAATATATACATGTACATAAATATATATATAT [XGTACX_site8391],11.2 ± 0.61
9,TTATTTCTACCTTTTTGTACACATTATTATGAAACC [XGTACX_site5325],11.3 ± 0.81
10,TTTATACAAATATGTACACACTAAATATATATTATG [CACACA_site4413],11.5 ± 0.77
11,ATATATATTTTATATTGTACTTATTATTTTTAGGGC [XGTACX_site723],11.4 ± 0.81
12,AATTTATTAGATAGATGTACATTTTAATAAAAGTAG [XGTACX_site6819],11.1 ± 0.67
13,GTATATTTTTAAAGGTGTACTTTTTTTTTTTTTTTT [XGTACX_site721],11.8 ± 1.1
14,TTTTTTTTTTTTTTTACACACACAAAATATTATATG [CACACA_site2471],9.99 ± 0.38
15,ATATATGTATATATGTACATGAATATATAAAGAAAA [CACACA_negctrl_site315],11.1 ± 0.67
16,ATATATATAATAAATACACACATTTATATAGATAAA [CACACA_site3254],9.925 ± 0.092
17,GCTTATTTTAATTCTTGTACTTATTTATATACAAAT [XGTACX_site2099],11.2 ± 0.83
18,TATAAATACATACGTACACACAAATATTAAAATATA [CACACA_site5129],11.5 ± 0.87
19,ATATAATGAAGTGAATGTACATATAAAATGTAAAAA [XGTACX_site8052],11.1 ± 0.43
20,GAATTATAAGAATAAACACACAAGCTTAAAAAAAAA [CACACA_site1204],9.74 ± 0.18
21,AATATATAAATTGACACACACATATATACATATATA [CACACA_site1213],10.1 ± 0.11
22,ATACACATATGTTAATGTACACATATATAATATTTA [XGTACX_site163],11.3 ± 0.78
23,GATAATGAATGATGCACACTAAAAATATTCTACAAC [CACACA_site3622],10.185 ± 0.007

row,Sequence,gcPBM binding intensity (ln)
1,TAGAATAATCTATAAACACACAAACACAACAAAAGA [CACACA_site7861],10.3 ± 0.32
2,TTGTGTCATATATTTTGTAATCAAAATAATTTTATT [TGCATGCA_negctrl_site307],10.1 ± 0.37
3,TATTTGTGTATTTTTACACACATTAATATATTTATA [CACACA_site7562],9.9 ± 0.2
4,GCGTAATCTATTTGCACACTTATTTGTTCTTAAAAA [CACACA_site672],10.2 ± 0.14
5,ATCTAATAAAAATACACACACATATGATTTGTGAAT [CACACA_site1867],10.1 ± 0.28
6,TATATATATATATATAGTACATATTAATTAATTTAT [XGTACX_site8198],10.8 ± 0.63
7,AATATATATTAATACACACACACATATATATATATA [CACACA_site3786],10.3 ± 0.47
8,ATATATTTATATTTGTGTACATATTTATTATATTTA [XGTACX_site404],11.5 ± 0.67
9,AAATAGTTAAAAAGGCGTACACATAAATAAATAAAT [XGTACX_site2096],11.7 ± 0.81
10,TTTATTTATTTTTAACGTACGCACACATATAAATAT [XGTACX_site4042],11.4 ± 0.72
11,TCCTCTTTTATTTTTACACACGCGTAAACATATATA [CACACA_site667],10.5 ± 0.4
12,TAATATTTTTTGTGTACACATATATATATATATATA [CACACA_site5504],11.7 ± 0.88
13,ATAACTTTATTTTCCTGTACACACATTTGACATATT [XGTACX_site7192],11.4 ± 0.73
14,CTGAACCCGTTATGGTGTACATAAAATAAGACACAG [XGTACX_site3484],11.6 ± 0.96
15,TAAAATTTGTACATAGTGCAATTTTTTTTTTTTTTT,10.7 ± 0.52
16,GCATTCATTTTTAATACACACAAAAAAAAAATAAAA [CACACA_site2408],10.2 ± 0.42
17,ATCTCTTAAATTTTACGTACTTATTTTATCTTCTTA [XGTACX_site8877],11.2 ± 0.67
18,ATTAAAAAAAAAAAAAAAAAACAAAAAAAAAAAAAA [CACACA_negctrl_site1187],9.62
19,GGAAACCTTTTTTTTACACACAATATATTAAGACTT [CACACA_site4899],9.86 ± 0.014
20,TAAATAATATAATTATGTACGTATTTCTTTATTTTA [XGTACX_site8410],11.4 ± 0.83
21,TATATACAAATATGTACACACATTACAGATGTACAT [CACACA_site6586],11.8 ± 0.82
22,AATAATATTTAATACGCACACAATAATAATATAAAA [CACACA_site1763],10.4 ± 0.32
23,TATGTATATATATAAAGTACGCAAATTTATAATAAG [XGTACX_site8744],11.5 ± 0.98

row,Sequence,gcPBM binding intensity (ln)
1,ATAATCACAAATAATTGTACATTTTGTTATATATAT [XGTACX_site7704],10.8 ± 0.45
2,AATAATTGTTAAAGGTGTACAATACGTATGTAAGAA [XGTACX_site1328],11.5 ± 0.95
3,TTATTTTTTTTTTTTTGTACACAATTTGACACATTA [XGTACX_site7983],11.5 ± 0.91
4,AACTTTATACTTTTTTGTACTTAACCCTTACATTTT [XGTACX_site5798],11.1 ± 0.38
5,AATATATACATATATGTACACACATTACAGATGTAC [CACACA_site8227],11.5 ± 0.73
6,TTATTAAATATGTACACACGTACATTTTATAAATGA [CACACA_site2387],11.7 ± 1.1
7,TATTATCTGTAGTGTACACATATTATATAGTACTTT [CACACA_site4582],11.8 ± 1
8,AATTTTTGTATTTTTAGTACTTAATTTCAAAATAAC [XGTACX_site4234],11.2 ± 0.6
9,AATAAATATATATTCACACACAAACATATATATATA [CACACA_site4023],10.1 ± 0.45
10,AATATAAAAAAAAAATGTACATATTATATATATATA [XGTACX_site5113],11.1 ± 0.72
11,AACTTCTTTTTTATAACACACAAAATATAAATACAA [CACACA_site4313],10.2 ± 0.43
12,ATAAAATAAAAGTGTACACAAGAAAATATGTTATGT [CACACA_site6033],11.6 ± 0.79
13,ACTATTTTAAAAATATGTACATACGTTGTAATTTAA [XGTACX_site7999],11.4 ± 0.83
14,TGTATATACATAAAGTGTACGTATATTTATATATAT [XGTACX_site4320],11.6 ± 0.98
15,TATTTTTTTAATAACTGTACTTTTTTGTCAAATGGA [XGTACX_site4179],11.7 ± 1.2
16,AAAAAAAAAAAACATACACACATACATACAGATATA [CACACA_site4681],9.94 ± 0.13
17,GACATTTGTGAGCTTGAGCCGTCAAACCACTAAATA [CACACA_negctrl_site552],9.99 ± 0.028
18,TATGGAATAATACGCGTACACACATATATATATTAA [CACACA_site132],11.6 ± 0.93
19,CAGTATTACATGAGGACACACACAAAAAAAATATAT [CACACA_site8156],11.3 ± 0.86
20,AAAAATATAATATAATGTACACAAAAAAAAAAAAAT [XGTACX_site4914],11.6 ± 0.91
21,ATATATATATATATATGTACTTATATATAATATAGA [XGTACX_site3488],11.2 ± 0.79
22,TTTTTAATCCTTTGCGCATGTAAAATTATATATTTT [TGCATGCA_site306],10.1 ± 0.11
23,TTGTTAATATATATATGTACTTATTTATTTATTTAT [XGTACX_site2274],11.4 ± 0.93

row,Sequence,gcPBM binding intensity (ln)
1,TATATATATATGTGTAGTACAACAAATATGAAAAAT [XGTACX_site4059],11.7 ± 0.86
2,AAATGTATAATTTTTTAATACACTTATTTAAAATAA [CACACA_negctrl_site797],10.1 ± 0.2
3,ATATAAATAAATATATGTACACACACAAATATATAC [XGTACX_site3950],11.4 ± 0.73
4,ATTATATTAAAATACACACCCAAATATTAAAAAGAT [CACACA_site5613],10.4 ± 0.19
5,TATAAAATTATGTGTACACAAATATAACTTTTCTTT [CACACA_site5554],11.7 ± 0.95
6,ATGAAAATTATAAAGTGTACATATAGAAACATTTAC [XGTACX_site8047],11.4 ± 0.99
7,TATATTTTTTTAAAAAGTACTTTGTATATATATATA [XGTACX_site1300],11.1 ± 0.83
8,TGGAATAATACGCGTACACACATATAAATATTAATA [CACACA_site6211],11.7 ± 0.91
9,ATAGCACATTTTTAAGCACACGTTTATTATATATAT [CACACA_site6084],10.3 ± 0.24
10,TAGTATTATTTTTTTTGTACATATAAATGTAAAATA [XGTACX_site5282],11 ± 0.71
11,TGTAAGTATTCTTGAGGTACACATATAAATATAGTA [XGTACX_site3207],11.4 ± 0.79
12,AATAGTAAAAATCACTGTACGTTTATTTTTAAAATG [XGTACX_site1035],11.7 ± 0.91
13,TTATTTAAATAATATGTACACACATTTAAAAAATTA [CACACA_site8912],11.6 ± 0.95
14,TTAGGTATATATAAACGTACTCACAATATCATATAA [XGTACX_site8743],11.1 ± 0.71
15,CACCCACACCAACACACACACATATATAATATATAT [CACACA_site595],10.3 ± 0.33
16,AATAAACATAGATGTACACACATATACAGATATATA [CACACA_site5570],11.5 ± 1
17,AATGTATAATTATAATGTACAAATAATATATAATAT [XGTACX_site5407],10.9 ± 0.4
18,GATGATGTTTATTTGTGTACATATTAATACTTAATA [XGTACX_site1902],11.4 ± 0.82
19,TATATCATCATGTATGTACACACATACATATATTAT [CACACA_site8387],11.2 ± 0.72
20,GTCTGCATATGGATACGTACACATATATATTAATGT [XGTACX_site2260],11.7 ± 0.91
